Measurements taken from PubChem BioAssay (EPA / NIEHS).
“And” between values parts separate entries of the source, which are not always exact repeats. Equal entries are not always repeated. Records with an inconclusive call do not appear. Some compounds were tested as several samples or in several runs, with calls that do not always agree. The source made the active and inactive calls. The calls were made as follows: active = hit-call score of the fitted dose curve at least 0.9, where 1 is the maximum; inconclusive = response in the unintended direction; inactive = score below 0.9.

What was measured:
[1] = biological target: Cellular tumor antigen p53 (Homo sapiens) (UniProt P04637); assay: TOX21_p53_BLA_p2_ratio: Tox21 HCT-116 p53 Agonism Beta-lactamase Assay, Ratio, Phase 2 (AID 2283592)
Chain of Cellular tumor antigen p53 (Homo sapiens) (P04637 whole entry, looked up): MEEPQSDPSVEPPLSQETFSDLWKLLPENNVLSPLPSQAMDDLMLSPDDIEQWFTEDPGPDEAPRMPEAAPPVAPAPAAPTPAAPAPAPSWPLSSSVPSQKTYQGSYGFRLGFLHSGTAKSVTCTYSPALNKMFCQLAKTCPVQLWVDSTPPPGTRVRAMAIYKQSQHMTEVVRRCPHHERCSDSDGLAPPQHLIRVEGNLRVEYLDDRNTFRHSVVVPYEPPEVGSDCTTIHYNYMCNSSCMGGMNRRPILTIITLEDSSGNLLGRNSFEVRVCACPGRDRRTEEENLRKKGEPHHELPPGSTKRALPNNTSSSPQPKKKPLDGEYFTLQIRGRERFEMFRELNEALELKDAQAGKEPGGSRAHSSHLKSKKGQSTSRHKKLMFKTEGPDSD
Procedure, shortened: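 Gain-of-signal p53 agonism was scored from the beta-lactamase FRET ratio (460/530 nm, 405 nm excitation) in HCT116 cells treated 16 h at 37C, 5% CO2, with DMSO serving as negative control and baseline.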

[2] = TOX21_p53_BLA_p3_viability: Viability Assessment in the Tox21 HCT-116 p53 Agonism Beta-lactamase Assay, Phase 3 (AID 2283593);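 also: cells exposed to compound for 16 h before reading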
Procedure, shortened: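 HCT-116 cells (4000/well) rested 5 h at 37C, then got DMSO compounds by pin tool (217-fold dilution) for 16 h at 37C, 5% CO2. After the bla read, CellTiter-Glo was added and luminescence read at 30 min, room temperature.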

[3] = biological target: Cellular tumor antigen p53 (Homo sapiens) (UniProt P04637); assay: TOX21_p53_BLA_p3_ratio: Tox21 HCT-116 p53 Agonism Beta-lactamase Assay, Ratio, Phase 3 (AID 2283596)
Procedure, shortened: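 HCT116 p53-bla cells (4000/well) given compound in DMSO (217-fold dilution) after 5 h, incubated 16 h at 37C. CCF4-AM substrate 2 h at room temperature; 460/530 nm emission ratio, gain fitted against DMSO.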

[4] = TOX21_p53_BLA_p4_viability: Viability Assessment in the Tox21 HCT-116 p53 Agonism Beta-lactamase Assay, Phase 4 (AID 2283597);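 also: hits lower the luminescence signal meaning cytotoxicity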
Procedure, shortened: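 Following a 16 h exposure at 37C, the treated HCT116 wells were first read for the FRET ratio. They were then lysed with CellTiter-Glo, and ATP luminescence was recorded after 30 min at room temperature.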

[5] = biological target: Cellular tumor antigen p53 (Homo sapiens) (UniProt P04637); assay: TOX21_p53_BLA_p5_ratio: Tox21 HCT-116 p53 Agonism Beta-lactamase Assay, Ratio, Phase 5 (AID 2283599)
Procedure, shortened: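 HCT-116 cells carrying a p53-inducible beta-lactamase reporter were seeded at 4000 cells/well and dosed after 5 h with compound in DMSO (217-fold dilution). After 16 h at 37C, CCF4-AM substrate was added for 2 h, and the 460/530 nm emission ratio was scored as gain-of-signal versus DMSO.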

[6] = TOX21_p53_BLA_p5_viability: Viability Assessment in the Tox21 HCT-116 p53 Agonism Beta-lactamase Assay, Phase 5 (AID 2283600)
Procedure, shortened: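 After the 460/530 nm beta-lactamase measurement, the wells received an ATP-detection luciferase reagent; signal was read 30 min later at RT. Compound treatment lasted 16 h on cells pre-incubated 5 h post-seeding.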

[7] = biological target: Cellular tumor antigen p53 (Homo sapiens) (UniProt P04637); assay: TOX21_p53_BLA_p4_ratio: Tox21 HCT-116 p53 Agonism Beta-lactamase Assay, Ratio, Phase 4 (AID 2283601)
Procedure, shortened: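 HCT116 cells carrying an inducible beta-lactamase reporter were plated at 4000 cells/well, rested 5 h, then exposed to compounds in DMSO (217-fold dilution) for 16 h at 37C. CCF4-AM substrate was loaded 2 h at room temperature; 460/530 nm emission ratio scored gain-of-signal versus DMSO.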

[8] = Tanguay_ZF_120hpf_MORT_legacy: (Legacy) Oregon State University Tanguay Lab 120 Hour Post-fertilization zebrafish Assay for Mortality (AID 2283633);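 as to AC50: fitted as increase in binary mortality versus DMSO negative control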
Procedure, shortened: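 Static waterborne exposure from 6 to 120 hpf at 28C of single dechorionated wild-type (5D) embryos per well, 0.64% DMSO final. Death recorded present/absent by brightfield at 24 and 120 hpf.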

[9] = Tanguay_ZF_120hpf_YSE_legacy: (Legacy) Oregon State University Tanguay Lab 120 Hour Post-fertilization zebrafish Assay for Yolk Sac Edema (AID 2283634);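 as to AC50: actives raise the incidence of yolk sac edema above the DMSO baseline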
Procedure, shortened: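 Presence or absence of yolk sac edema was recorded at 120 hpf in surviving larvae. These were wild-type Tropical 5D embryos, chorion removed at 4 hpf, held in static exposure at 28C from 6 hpf with 0.64% DMSO vehicle.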

[10] = Tanguay_ZF_120hpf_AXIS_legacy: (Legacy) Oregon State University Tanguay Lab 120 Hour Post-fertilization zebrafish Assay for Body Axis Malformation (AID 2283635);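 as to AC50: potency for an increased fraction of larvae scored with body axis malformation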
Procedure, shortened: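 Binary scoring of axis defects at 120 hpf under brightfield, fitted positive versus DMSO. Tropical 5D embryos, chorion removed by pronase at 4 hpf, were singly exposed in sealed, dark plates at 28C from 6 hpf; DMSO 0.64% final.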

Measured: AC50

CCNc1nc(NC(C)(C)C)nc(SC)n1
not listed: [8] | [9] | [10]
inactive: all other assays above

CC(C)(c1ccc(OCC2CO2)cc1)c1ccc(OCC2CO2)cc1 (centres undefined)
active: [2] 64.5 µM | [3] 84.2 µM and 80.6 µM | [4] 70.9 µM and 72.2 µM | [5] 87.1 µM | [7] 79.4 µM
inactive: [1] | [2] | [5] | [6] | [7]

CCCCCCCCSC(=O)Oc1cc(Cl)nnc1-c1ccccc1
active: [2] 59.1 µM
inactive: [1] | [3] | [4] | [5] | [6]

Nc1ccc(-c2ccc(N)c(Cl)c2)cc1Cl
active: [1] 14.4 µM and 13.7 µM and 16.7 µM | [3] 15.7 µM and 18.6 µM | [5] 16.3 µM and 43.3 µM | [7] 33.6 µM
inactive: [2] | [3] | [4] | [5] | [6] | [7]

Clc1nc(Cl)nc(Cl)n1
not listed: [8] | [9] | [10]
inactive: all other assays above

C[C@H]1CCCC(=O)CCC/C=C/c2cc(O)cc(O)c2C(=O)O1
active: [1] 11.7 µM | [3] 12.3 µM and 15.8 µM | [5] 11.7 µM | [7] 8.07 µM and 12.3 µM
inactive: [1] | [2] | [4] | [5] | [6]

CCC[CH2][Sn]([CH2]CCC)([CH2]CCC)[O]C(=O)c1ccccc1
active: [1] 23.9 µM | [2] 2.09 µM | [3] 24.4 µM | [4] 0.953 µM | [5] 24.7 µM | [6] 1.77 µM | [7] 27.2 µM

COc1cc(-c2ccc(N)c(OC)c2)ccc1N
inactive: [1] | [2] | [3] | [4] | [5] | [6] | [7] | [8] | [9] | [10]
active: [1] 63 µM | [3] 63.6 µM | [5] 71.3 µM | [7] 64 µM | [9] 32.8 µM

C[C@@H]1C[C@@H]([C@H](O)CC2CC(=O)NC(=O)C2)C(=O)[C@@H](C)C1
inactive: [1] | [2] | [3] | [4] | [5] | [6] | [7] | [9] | [10]
active: [1] 13.5 µM | [4] 1.92 µM | [8] 43.2 µM

[O-][Cl+2]([O-])O
not listed: [8] | [9] | [10]
inactive: all other assays above

COP(=S)(OC)Oc1cc(Cl)c(Cl)cc1Cl
not listed: [8] | [9] | [10]
inactive: all other assays above

C[C@H]1O[C@@H](O[C@H]2[C@@H](O)C[C@H](O[C@H]3[C@@H](O)C[C@H](O[C@H]4CC[C@@]5(C)[C@H](CC[C@@H]6[C@@H]5CC[C@]5(C)[C@@H](C7=CC(=O)OC7)CC[C@]65O)C4)O[C@@H]3C)O[C@@H]2C)C[C@H](O)[C@@H]1O
inactive: [1] | [3] | [5] | [6] | [7]
active: [2] 30 nM and 51.3 nM | [4] 40.5 nM and 66.7 nM | [6] 0.028 µM

CC(C)(C)CC(C)(C)c1ccc(O)cc1
active: [1] 74.7 µM and 35.4 µM | [2] 35 µM | [3] 41.9 µM | [4] 69 µM and 22.2 µM | [5] 61.9 µM and 38.6 µM | [6] 65.3 µM and 39.6 µM | [7] 79.4 µM
inactive: [2] | [3] | [7] | [8] | [9] | [10]

COc1cc2c(cc1OC)[C@@]13CCN4CC5=CCO[C@H]6CC(=O)N2[C@H]1[C@H]6[C@H]5C[C@H]43
not listed: [8] | [9] | [10]
inactive: all other assays above

C1CCC(NC2CCCCC2)CC1
not listed: [8] | [9] | [10]
inactive: all other assays above

ClCCBr
not listed: [8] | [9] | [10]
inactive: all other assays above

CCCCCCCCCl
not listed: [8] | [9] | [10]
inactive: all other assays above

C(=NC1CCCCC1)=NC1CCCCC1
active: [2] 17.7 µM and 30.7 µM | [3] 16.2 µM
inactive: [1] | [3] | [5] | [6] | [7]

CC(C)C1CCC(Cc2ccc(Cl)cc2)C1(O)Cn1cncn1 (centres undefined)
active: [1] 67.8 µM | [2] 45.7 µM | [3] 85.6 µM | [4] 45.7 µM | [5] 82.8 µM | [6] 71.1 µM | [7] 88.7 µM

Nc1cccc(Cl)c1
not listed: [8] | [9] | [10]
inactive: all other assays above

O=[N+]([O-])c1ccc(O)c([N+](=O)[O-])c1
inactive: [2] | [3] | [4] | [5] | [6] | [7] | [9]
active: [1] 69 µM and 63.7 µM | [3] 78.5 µM | [5] 79.2 µM | [8] 26.4 µM

CNC
not listed: [8] | [9] | [10]
inactive: all other assays above

COC(=O)c1sccc1S(=O)(=O)NC(=O)Nc1nc(C)nc(OC)n1
not listed: [8] | [9] | [10]
inactive: all other assays above

COP(=O)(OC)OC
not listed: [8] | [9] | [10]
inactive: all other assays above

O=C1C(Cl)=C(Cl)C(=O)c2ccccc21
active: [2] 30.9 µM and 46.2 µM | [3] 54.1 µM and 67.3 µM | [4] 14.5 µM and 14.4 µM | [5] 63.4 µM and 19.6 µM | [6] 57.7 µM | [7] 17.1 µM
inactive: [1] | [6] | [7]

Clc1ccc(C2(Cn3cncn3)CC(Br)CO2)c(Cl)c1 (centres undefined)
active: [1] 69.2 µM
not listed: [8] | [9] | [10]
inactive: all other assays above

CC(Br)C(=O)O (centres undefined)
not listed: [8] | [9] | [10]
inactive: all other assays above

OCC(O)CCl (centres undefined)
not listed: [8] | [9] | [10]
inactive: all other assays above

CC(C)c1cccc(C(C)C)c1O
inactive: [1] | [2] | [3] | [4] | [5] | [6]

Cn1sc(Cl)cc1=O
inactive: [1] | [2] | [3] | [5] | [6] | [7]
active: [2] 29.8 µM | [8] 25.7 µM

O=C(O)C(Cl)(Cl)Cl
inactive: all assays above

C=C(C)C#N
not listed: [8] | [9] | [10]
inactive: all other assays above

CCN1CCC2(CC1)COc1cc3c(cc12)N(C(=O)c1ccc(-c2ccc(-c4nnc(C)o4)cc2C)cc1)CC3
active: [1] 64.8 µM | [2] 67.5 µM | [4] 45.7 µM | [6] 64.2 µM | [7] 57.4 µM
inactive: [3] | [5] | [8] | [9] | [10]

COP(=O)(OC)O/C(=C\Cl)c1cc(Cl)c(Cl)cc1Cl
inactive: [1] | [2] | [3] | [4] | [5] | [7]

CCOP(OCC)OCC
inactive: [1] | [2] | [3] | [4] | [5] | [7]

Clc1ccc(COC(Cn2ccnc2)c2ccc(Cl)cc2Cl)cc1 (centres undefined)
active: [1] 60.3 µM and 33.3 µM and 23.5 µM | [2] 72.9 µM and 73.5 µM and 23 µM | [3] 66.3 µM and 45.5 µM and 34.6 µM | [4] 70.5 µM and 61.1 µM and 37.6 µM | [5] 79.1 µM and 60.7 µM and 38.7 µM | [6] 85.2 µM and 75.6 µM and 36.2 µM | [7] 77.8 µM and 62 µM and 33.9 µM

O=C1C2(Cl)C3(Cl)C4(Cl)C(Cl)(Cl)C5(Cl)C3(Cl)C1(Cl)C5(Cl)C24Cl (centres undefined)
active: [1] 82.6 µM and 60.4 µM | [2] 80.6 µM and 78.5 µM | [3] 72.4 µM and 85.4 µM | [4] 68.4 µM and 66.4 µM | [5] 83.8 µM and 85 µM | [6] 82 µM and 83.7 µM | [7] 83.2 µM and 60.3 µM | [9] 72.1 µM | [10] 6.6 µM
inactive: [8]
